IL1B secr inh – inflammasome signaling inhibition, IL-1 beta readout; THP-1 LPS/ATP IL-1B secretion, AlphaLISA, 16 h; hits give low values; activity change, % at 57.5 µM; 4.7% of 360,000 active; AID 743279; in the data active means activity change below about -50%; inconclusive means mostly about -30% to -49%
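Secreted IL-1B measured by AlphaLISA bead assay after 16 h compound exposure of THP-1 cells; compounds (final up to 57.5 uM) added 1 h before LPS (250 ng/mL) and ATP (1.25 mM) stimulation; lower signal means less secretion.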
ELG1 DNA repair – blocks ELG1-dependent DNA repair in HEK293T cells; HEK293T ELG1-luciferase reporter, luminescence, 16 h; DNA damage induced by 5-fluorouridine; Potency, µM (highest dose often 46.1 µM), inactives show at the highest dose activity change, negative = inhibition, actives largely listed as inhibitors; 2.3% of 330,000 active; further: potency means the concentration at half of the fitted maximal effect; nearly all actives have a fitted effect of over 55% in size
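DMSO vehicle served as the neutral condition. Each well held 2,000 cells given 5-fluorouridine plus compound; after 16 hr at 37 °C/5% CO2, ONE-Glo was added and luciferase measured 30 min later.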
HT1080 IDH1KD tx – kills HT-1080 cells with IDH1 knockdown; HT-1080 IDH1 knockdown viability, ATP luminescence, 48 h; Potency, µM (series often up to 46.1 µM), without a hit: at the highest dose activity, negative = toxicity, most hits filed as cytotoxic; 2% of 360,000 active; AID 686971;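 further: potency means the concentration at half of the fitted maximal effect; 0% = DMSO wells and -100% = cell-free medium wells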
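Knockdown cells (IDH1KD HT-1080) received compounds 2 h after plating at 750 cells/well and were kept 48 h at 37 °C in 5% FBS RPMI. A CellTiter-Glo luminescence read gave % activity for curve fitting.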
DT40 TDP1 CPT – DT40-hTDP1 cell growth loss with CPT | chicken DT40 Tdp1-/-;hTDP1 cells + 20 nM CPT, ATP luminescence, 48 h | Potency, µM (top dose mostly 46.2 µM), for the others: top-dose activity change, negative = growth inhibition, usual class: inhibitors | AID 686979 | 12% of 420,000 active; further: potency means the concentration at half of the fitted maximal effect; nearly all actives have a fitted effect of over 55% in size
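Chicken DT40 Tdp1-/- cells complemented with human TDP1, 400 cells/well, exposed to compounds plus 20 nM camptothecin for at least 48 h at 37 C; viability read as ATP content by CellTiter-Glo luminescence.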
HT1080NT lethal – kills 2HG-producing HT-1080-NT fibrosarcoma cells | Potency, µM (top dose mostly 46.1 µM), without a hit: at the top dose activity, negative = less viability, actives largely listed as cytotoxic | 1.6% of 360,000 active | HT-1080-NT fibrosarcoma viability, CellTiter-Glo ATP luminescence, 48 h;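 further: NT is the 2HG producing partner of a matched IDH1 knockdown line; potency means the concentration at half of the fitted maximal effect; 0% = DMSO-treated cells and -100% = media-only wells without cells; nearly all actives have a fitted effect of over 55% in size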
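Fibrosarcoma NT cells, 750 per well in 5% FBS RPMI, were exposed to compound for 48 hours. Viability: CellTiter-Glo luminescence.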
DT40 TDP1 no CPT – qHTS for Inhibitors of human tyrosyl-DNA phosphodiesterase 1 (TDP1): qHTS in cells in absence of CPT; DT40 Tdp1-/- hTDP1 cells, no CPT, ATP luminescence, 48 h; Potency, µM (highest dose often 46.2 µM), inactives show at the highest dose activity change, negative = growth inhibition, actives largely listed as inhibitors; 15% of 420,000 active; further: potency means the concentration at half of the fitted maximal effect; nearly all actives have a fitted effect of over 55% in size
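Chicken DT40 Tdp1-/- cells complemented with human TDP1, screened without camptothecin (DMSO vehicle only), 400 cells/well. Compounds pin-transferred, cells incubated at 37 °C for at least 48 hr. Growth read as ATP-dependent luminescence (CellTiter-Glo, 30 min at RT).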
Numbers without * were called inactive; [ ] = another dose, or the depositor's remark. Shown are actives, neighbours in structure and some others; about 19% of the full set was active somewhere. Unless noted, the call rests on the fitted dose curve; in most records, active means well fitted curve in the direction sought with a large enough effect; inconclusive means small, poorly fitted or top-dose-only effect, or another doubt; inactive means no such curve, though single readings can be large; an effect the other way counts as inactive or inconclusive. Unless noted, on the % scale 0 is the no-effect control and ±100 the full control effect.

What do the screens show for `COc1ccccc1N1CCN(c2nc(CNC(=O)c3ccccc3F)nc3ccccc23)CC1`?
DT40 TDP1 CPT: inconclusive; DT40 TDP1 no CPT: 8.2µM*

How did CC1=C(C(=O)OCc2ccc3c(c2)OCO3)C(c2cccc([N+](=O)[O-])c2)NC(=O)N1 (stereo unspecified) do in these assays?
IL1B secr inh: -10; ELG1 DNA repair: 7.3µM*; HT1080 IDH1KD tx: -2%; DT40 TDP1 CPT: inconclusive; HT1080NT lethal: -22%; DT40 TDP1 no CPT: inconclusive

How did CC1(C(=O)O)CCCN1C(=O)c1cccc2ccccc12 (stereo unspecified) do in these assays?
IL1B secr inh: 23; HT1080 IDH1KD tx: 8%; DT40 TDP1 CPT: -13%; HT1080NT lethal: 12%; DT40 TDP1 no CPT: 1%

How did O=C(c1ccccc1NS(=O)(=O)c1ccccc1[N+](=O)[O-])N1CCOCC1 do in these assays?
IL1B secr inh: 4; ELG1 DNA repair: 15%; HT1080 IDH1KD tx: 15%; DT40 TDP1 CPT: -7%; HT1080NT lethal: -2%; DT40 TDP1 no CPT: -14%

How did CC(C)c1nc2sc3c(=O)[nH]cnc3c2c2c1CCC2 do in these assays?
IL1B secr inh: 37; ELG1 DNA repair: 6%; HT1080 IDH1KD tx: 20%; DT40 TDP1 CPT: 17%; HT1080NT lethal: -13%; DT40 TDP1 no CPT: -30%

Results for CCOc1ccc(N(C(C)C(=O)N/N=C(\C)c2cccc(NC(=O)c3ccccc3)c2)S(C)(=O)=O)cc1 (stereo unspecified) ?
IL1B secr inh: inconclusive; ELG1 DNA repair: inconclusive; HT1080 IDH1KD tx: -2%; DT40 TDP1 CPT: 18µM*; HT1080NT lethal: -3%; DT40 TDP1 no CPT: 18µM*

What do the screens show for `CCc1nn(CC(=O)NCCCN2CCN(CC)CC2)c(=O)c2cc3occc3n12`?
IL1B secr inh: 17; ELG1 DNA repair: 22%; HT1080 IDH1KD tx: 7%; DT40 TDP1 CPT: 7%; HT1080NT lethal: 22%; DT40 TDP1 no CPT: 0%

What do the screens show for `O=C1NC[C@H](CCCCN2C[C@@H](Cc3ccccc3)N(Cc3ccccc3)C(=O)C2=O)N(CCC2CCCCC2)C1=O`?
IL1B secr inh: inconclusive; HT1080 IDH1KD tx: 9%; DT40 TDP1 CPT: -4%; HT1080NT lethal: 12%; DT40 TDP1 no CPT: inconclusive

Results for COCCNc1c2c(nc3c(-c4ccccc4)c(C)nn13)CCCC2 ?
IL1B secr inh: -24; ELG1 DNA repair: inconclusive; HT1080 IDH1KD tx: inconclusive; DT40 TDP1 CPT: 16µM*; HT1080NT lethal: inconclusive; DT40 TDP1 no CPT: inconclusive

How did O=C(CN(C(=O)c1csnn1)c1cccc(Cl)c1)NCCc1ccccc1 do in these assays?
IL1B secr inh: -21; ELG1 DNA repair: -12%; HT1080 IDH1KD tx: -1%; DT40 TDP1 CPT: 3%; HT1080NT lethal: 1%; DT40 TDP1 no CPT: -12%

What do the screens show for `CCOC(=O)c1nnc(-c2ccccc2)nc1N1CCSCC1`?
IL1B secr inh: -4; ELG1 DNA repair: 7%; HT1080 IDH1KD tx: 10%; DT40 TDP1 CPT: -14%; HT1080NT lethal: 10%; DT40 TDP1 no CPT: inconclusive

Results for O=C(NCCc1ccccn1)C1CC12CCN(C(=O)c1c(F)cccc1Cl)CC2 (stereo unspecified) ?
DT40 TDP1 CPT: 7%[9.04 µM]; DT40 TDP1 no CPT: -6%

Results for Cc1cccc(NC(=O)c2nc[nH]c2C(=O)N[C@@H](C)C(=O)OC(C)(C)C)c1 ?
IL1B secr inh: -67*; ELG1 DNA repair: -8%; HT1080 IDH1KD tx: -21%; DT40 TDP1 CPT: 18µM*; HT1080NT lethal: -11%; DT40 TDP1 no CPT: inconclusive

Results for CCOc1ccc(C(=O)n2cnnc2N)cc1 ?
IL1B secr inh: -15; ELG1 DNA repair: 16%; HT1080 IDH1KD tx: 4%; DT40 TDP1 CPT: -2%; HT1080NT lethal: 18%; DT40 TDP1 no CPT: 0%

What do the screens show for `Cc1cccc(NC(=O)CSc2c3c(nc4ccccc24)CCC3)n1`?
IL1B secr inh: -6; ELG1 DNA repair: 10%; HT1080 IDH1KD tx: inconclusive; DT40 TDP1 CPT: inconclusive; HT1080NT lethal: inconclusive; DT40 TDP1 no CPT: inconclusive

How did NC(=O)CCCn1c(C(=O)c2cc(Cl)c(N)c(Cl)c2)c2ccc(C(F)(F)F)cc2[n+]1[O-] do in these assays?
IL1B secr inh: -16; ELG1 DNA repair: -23%; HT1080 IDH1KD tx: 0%; DT40 TDP1 CPT: inconclusive; HT1080NT lethal: 0%; DT40 TDP1 no CPT: 18µM*

Results for CCOc1ccccc1CN(CCc1ccc2c(c1)OCO2)Cc1cc(OC)c(OC)cc1OC ?
DT40 TDP1 CPT: 6.5µM*; DT40 TDP1 no CPT: 4.1µM*

How did COc1ccc(-n2nc3cc(C)c(NC(=O)COc4cccc(C)c4)cc3n2)cc1 do in these assays?
DT40 TDP1 CPT: 6%; DT40 TDP1 no CPT: 0%

Results for CCN1CCN(Cc2ccc(NC(=O)c3ccc(C)c(NC(=O)c4c[nH]c5cc(C(F)(F)F)ccc5c4=O)c3)cc2C(F)(F)F)CC1 ?
IL1B secr inh: -105*; ELG1 DNA repair: inconclusive; HT1080 IDH1KD tx: 3.3µM*; DT40 TDP1 CPT: 4.6µM*; HT1080NT lethal: 3.3µM*; DT40 TDP1 no CPT: 4.1µM*

Results for O=C(N/N=C/c1cccs1)c1ccc2c(c1)OCO2 ?
IL1B secr inh: 0; ELG1 DNA repair: inconclusive; HT1080 IDH1KD tx: 3%; DT40 TDP1 CPT: -10%; HT1080NT lethal: 9%; DT40 TDP1 no CPT: -26%

What do the screens show for `CC1=C(C(=O)NCc2cccc(Br)c2)C2(CCCCC2)OC1=O`?
DT40 TDP1 CPT: 15µM*; DT40 TDP1 no CPT: 23µM*

How did CCc1ccc2oc(=O)cc(CN3CCN(Cc4ccccc4)CC3)c2c1 do in these assays?
IL1B secr inh: 9; ELG1 DNA repair: 1%; HT1080 IDH1KD tx: -2%; DT40 TDP1 CPT: inconclusive; HT1080NT lethal: -12%; DT40 TDP1 no CPT: 21µM*

What do the screens show for `Cc1cc(O)c(C(c2ccc(F)cc2)N2CCCCC2)c(=O)n1Cc1ccco1` (stereo unspecified)?
DT40 TDP1 CPT: -9%; DT40 TDP1 no CPT: -1%
